Screen size: about 120,000 compounds; about 840 (0.7%) were called active.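 Rule for the calls: active = inhibition above the batch mean plus 3 SD, and confirmed as a hit on visual image review (cut at about 43% in these data); inconclusive = passes the inhibition cutoff but fails visual image review; inactive = the rest.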 Many of the other results were omitted from the sample, so actives are more common in it than they were.

This test is described as follows: E-selectin induction blockers in HUVEC – imaging, immunofluorescence, high content, primary screen (AID 1246).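 Note: 0% = TNF-stimulated DMSO wells and 100% = unstimulated control wells.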 The conditions noted are these: HUVEC TNFa-induced E-selectin immunofluorescence, at 2 µM, active compounds read high.
One may read the inhibition as the relative decrease from the control value, in per cent. Turning to `O=C(Oc1cccc(N2C(=O)C3C4c5ccccc5C(c5ccccc54)C3C2=O)c1)c1ccco1` (configuration not stated), the inhibition was 13.7% (inactive).

For `CC1(c2ccccc2Cl)NC(=O)N(CC(=O)NC(=O)NCc2ccco2)C1=O` (configuration not stated), the inhibition is 23.7% (inactive).

As for `COC(=O)C1=C(C)N(C)C(=O)NC1c1ccc([N+](=O)[O-])o1` (configuration not stated), the inhibition is 4.38% (inactive).

On to `COCc1cc(C(C)=O)ccc1OC`, for which the inhibition was -4.6% (inactive).

As for `O=C1/C(=C\c2ccccc2Cl)SC(=S)N1CCC(=O)N1CCCc2ccccc21`, the inhibition is -3.4% (inactive).

For `Cn1c(SCC(=O)Nc2cccc(NC(=O)c3cccs3)c2)nnc1-c1ccncc1`, the inhibition was 26.7% (inactive).

`O=C1CCCc2c1[nH]c1ccc(Br)cc21`: the inhibition was 71.4% (active).

Regarding `Cn1c(CCC(=O)Nc2ccccc2F)nnc1SCC(=O)Nc1ccccc1Cl`, the inhibition is -44.5% (inactive).

With `O=C(COC(=O)c1ccco1)NCc1ccc(Cl)cc1`, the inhibition was -1.29% (inactive).

On to `Cn1nc(-c2ccccc2)c(CO)c1Sc1ccccc1`, for which the inhibition is -21.3% (inactive).

In the case of `COC(=O)Cn1cc(/C=C/[N+](=O)[O-])c2ccccc21`, the inhibition was -39.6% (inactive).

For the compound `CC(C)C(c1nnnn1CCc1ccccc1)N1CCN(C(=O)c2ccco2)CC1` (configuration not stated), the inhibition was 20.3% (inactive).

Consider `COc1ccc(Cc2nnc(NS(=O)(=O)Cc3ccccc3)s2)cc1`, for which the inhibition was 55.2% (inactive).

For the compound `O=C(CCSc1ccccc1)N1CCN(c2ccccc2F)CC1`, the inhibition was -7.82% (inactive).

In the case of `Cc1cc(C)n2nc(C(=O)N3CCN(Cc4ccc5c(c4)OCO5)CC3)nc2n1`, the inhibition was -35.2% (inactive).

Turning to `CCOC(=O)c1nc(C)n(-c2ccc(Cl)cc2Cl)n1`, the inhibition is -32.4% (inactive).

`Cn1c(=O)cc(OCCCC(=O)N2CCN(Cc3ccc4c(c3)OCO4)CC2)c2ccccc21`: the inhibition was 52.1% (active).

As to `CCOC(=O)C(C)n1cnc2sc(C)c(C)c2c1=O` (configuration not stated), the inhibition was 23.1% (inactive).

Consider `Clc1ccc(CN2CCN(/N=C/c3cccnc3)CC2)cc1`, for which the inhibition is -6.01% (inactive).

As to `CCN(CC)CCNS(=O)(=O)c1ccc(/C=C/C(=O)O)cc1`, the inhibition was 85.3% (active).

Regarding `COc1ccc(CCNC(=O)CC2SC(=Nc3cc(C)cc(C)c3)NC2=O)cc1OC` (configuration not stated), the inhibition is -40.4% (inactive).

Consider `Cc1ccc(SCC(=O)NC(=O)NCc2ccco2)c(C)c1`, for which the inhibition is 76% (active).

For the compound `N/C(Cc1ccc([N+](=O)[O-])cc1)=N\OC(=O)C1CCCCC1`, the inhibition is -1.96% (inactive).

As to `COc1ccc(C2/C(=C(/O)c3ccccc3)C(=O)C(=O)N2c2ncccn2)cc1OC` (configuration not stated), the inhibition is -2.78% (inactive).

Take `Cc1cc(N2CCN(C)CC2)nc2ccc(NC(=S)N3CCOCC3)cc12`: the inhibition was 19.6% (inactive).

As to `COC(=O)c1ccc(NCC(=O)N2CCCCCC2)cc1`, the inhibition was 7.57% (inactive).

Take `Oc1ccc(-c2nncn2-c2ccccc2)cc1`: the inhibition is -13.7% (inactive).

`CCN(CCCNC(=O)CCn1c(=O)[nH]c2ccsc2c1=O)c1ccccc1`: the inhibition is -8.13% (inactive).

With `Cc1ccc(S(=O)(=O)N(C)C)cc1NC(=O)c1ccccc1Br`, the inhibition is 21.2% (inactive).

`CCOC(=O)Nc1ccccc1N1C(=O)c2ccccc2C1=O`: the inhibition was -7.24% (inactive).

Take `COc1ccc(-c2nnn(Cc3nc(N)nc(N4CCCCC4)n3)n2)cc1`: the inhibition is -40.4% (inactive).

Regarding `CCN(CC)c1ccc2c(Nc3ccccc3)c(C=O)c(=O)oc2c1`, the inhibition is -20.2% (inactive).

As to `CC(=O)Oc1cccc(N2C(=O)C3CC=C(Cl)CC3C2=O)c1` (configuration not stated), the inhibition was 64.7% (active).

Turning to `COc1ccc2c(c1OC)C(=O)OC2Nc1nc(-c2ccccc2)cs1` (configuration not stated), the inhibition was 36.5% (inactive).

`CC1CC(C)CN(S(=O)(=O)c2ccc(C(=O)NN3CCOCC3)cc2)C1` (configuration not stated): the inhibition was -4.78% (inactive).

Take `CCCCSc1nnc(-c2ccc(NC(=O)CC)cc2)n1C`: the inhibition was 1.71% (inactive).

Take `CCCOc1ccc(C(=O)NCCc2ccccc2)cc1`: the inhibition is -42.2% (inactive).

Regarding `Cc1cc(C)nc(/N=C2\NC(=O)CC(C(=O)O)N2c2ccc(Cl)cc2Cl)n1` (configuration not stated), the inhibition was 48.5% (active).

`CC(=O)c1ccc(-c2nnc(CCC(=O)N(C)Cc3cnc4ccccn34)o2)s1`: the inhibition is 4.22% (inactive).

Turning to `Cc1cc(C)cc(OCC(=O)Nc2ccc(S(=O)(=O)Nc3ccccn3)cc2)c1`, the inhibition was -36.2% (inactive).

Take `COCCNC(=O)/C(C#N)=C/c1nc(N(C)C)n(-c2ccc(F)cc2)c1Cl`: the inhibition is 6.3% (inactive).

On to `Cc1cccc(C)c1NC(=O)C1CCCN1C(=O)OC(C)(C)C` (configuration not stated), for which the inhibition was -33.1% (inactive).

Take `CCNC(=S)NNC(=O)c1ccc2ncccc2c1`: the inhibition was 9.15% (inactive).

As for `CCn1c(SC)nc(O)c(C(c2ccc(OC)c(O)c2)c2c(O)nc(SC)n(CC)c2=O)c1=O`, the inhibition was -24.8% (inactive).

With `COCCNC(=O)CN(C(=O)CCC(=O)Nc1cc(C)on1)c1ccc(C)cc1C`, the inhibition was -15.2% (inactive).

For the compound `Cc1ccc(-c2csc3nnc(SCC(=O)NCc4ccco4)n23)cc1`, the inhibition was -6.76% (inactive).

`Cc1cc(C)n2nc(C(=O)N(C)C(c3ccccc3)c3ccccc3)nc2n1`: the inhibition is 45.1% (active).

Take `CCOC(=O)c1c(-c2ccc(C)cc2C)csc1NC(=O)CSc1nnnn1C`: the inhibition was -25.1% (inactive).

As for `COCCCNCCOCCOc1ccc(Cl)cc1Br`, the inhibition is -28.3% (inactive).

Regarding `COc1ccccc1CNC(=O)c1cc(=O)c2ccccc2o1`, the inhibition was 6.95% (inactive).

Consider `COc1cccc(OCC(=O)NNC(=O)c2cnccn2)c1`, for which the inhibition is -0.48% (inactive).

Regarding `CC(=O)NCCC(=O)Nc1cc(S(=O)(=O)N2CCOCC2)ccc1N1CCOCC1`, the inhibition was -13.3% (inactive).

For the compound `O=C(CN(CC1CCCO1)C(=O)CNS(=O)(=O)c1ccc(F)cc1)NCc1ccco1` (configuration not stated), the inhibition is -15.3% (inactive).

On to `CN(CC(=O)Nc1ccccc1F)CC(=O)Nc1ccccc1Br`, for which the inhibition was -9.64% (inactive).

For the compound `COc1ccc(NC(=O)c2c(C)oc3c2CCCC3)cc1`, the inhibition is 60.9% (active).

Consider `CC1CCCC(C)N1/N=C/c1ccccc1OC(F)F` (configuration not stated), for which the inhibition is 0.15% (inactive).

As to `CC(CC(=O)C1C(C)C=CCC1(C)C)NNC(N)=O` (configuration not stated), the inhibition was 13.4% (inactive).

On to `O=C(O)c1ccc(NC(=O)c2cccs2)cc1`, for which the inhibition was -5.04% (inactive).

On to `O=C(/C=C/c1ccccc1Cl)Nc1ccc(S(=O)(=O)Nc2ncccn2)cc1`, for which the inhibition was -13.4% (inactive).

Turning to `COc1ccc(NC(=O)CCNS(=O)(=O)c2ccc3c(c2)c(=O)n(C)c(=O)n3C)cc1OC`, the inhibition is -38.9% (inactive).

As for `CCC(C)NC(=O)/C=C/c1ccc(S(=O)(=O)NCc2ccco2)cc1` (configuration not stated), the inhibition is 1.55% (inactive).

On to `CCN(CC)Cc1cc(C(C)=O)ccc1O`, for which the inhibition was 47.5% (active).
